# From PubChem BioAssay (EPA / NIEHS)
# “And” between values parts separate entries of the source, which are not always exact repeats. Equal entries are not always repeated. Results filed as inconclusive are left out. The source made the active and inactive calls. How the source made its calls: active means hit-call score of the fitted dose curve at least 0.9, where 1 is the maximum; inconclusive means response in the unintended direction; inactive means score below 0.9.
# Biological target: Peroxisome proliferator-activated receptor gamma (Homo sapiens) (UniProt P37231)
# Experiment: ATG_hPPARg_XSP2: Attagene TRANS-FACTORIAL Multi-Species (XSP2) HepG2 Assay for human Peroxisome Proliferator-activated Receptor gamma (PPARg) (AID 2283829);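 further: actives raise reporter mRNA above DMSO so AC50 reflects PPARg activation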
# Protocol: ATG_XSP2_multi-species_TRANS is a cell-based, multiplexed assay created by modifying the existing Attagene TRANS-FACTORIAL system to include a panel of nuclear receptors from some or all the following species: human (Homo sapiens), mouse (Mus musculus), frog (Xenopus laevis), zebrafish (Danio rerio), chicken (Gallus gallus), and turtle (Chrysemys picta). The ECOTOX-FACTORIAL format uses HepG2, a human liver cell line, with measurements taken at 24 hours after chemical dosing in a 24-well plate. Xsp2 included 3 nM 6-alpha-fluorotestosterone and 1.5 nM norgestrel to stimulate the androgen receptor.ATG_hPPARg_XSP2 is one of 29 assay components measured or calculated from the ATG_XSP2_multi-species_TRANS assay. It is designed to make measurements of mRNA induction, a form of inducible reporter, as detected with fluorescence intensity signals by Reverse transcription polymerase chain reaction (RT-PCR) and Capillary electrophoresis technology.The assay endpoint ATG_hPPARg_XSP2 was analyzed in the positive analysis fitting direction relative to DMSO as the negative control and baseline of activity. Using a type of inducible reporter, measures of mRNA for gain-of-signal activity can be used to understand the reporter gene at the transcription factor-level as they relate to the gene PPARg. Furthermore, this assay endpoint can be referred to as a primary readout, because this assay has produced multiple assay endpoints where this one serves a reporter gene function. To generalize the intended target to other relatable targets, this assay endpoint is annotated to the nuclear receptor intended target family, where the subfamily is non-steroidal.
# Human liver HepG2 cells are transiently transfected with multiple reporter transcription units (MRTUs) in 6-well plates using FuGene 6 reagent (Roche; 3 ml FuGene/1 mg DNA). The MRTU constructs are regulated by a cis-regulating element (promoter). […] A major difference between the CIS and TRANS system is that in CIS activities of endogenous TFs are measured, whereas the TRANS assay evaluates changes in activities of exogenous, chimeric NR-Gal4 proteins. […] At the end of 24 hour incubation, total RNA was isolated using TriZol reagent (Invitrogen). The isolated RNA is then reverse-transcribed using oligo(dT) primer and Mo-MLV reverse transcriptase (Invitrogen) with DNAse I (Ambion) treatment for 30 min. The one-tenth of the produced cDNA was amplified by PCR using Taq DNA polymerase (Invitrogen) and two reporter sequence-specific primers. The PCR products were fluorescently labeled by primer extension with 6-arboxyfluorescein (6-FAM) 5'-labeled reporter sequence-specific primer (2 min at 95 C, 20 s at 68 C and 10 min at 72 C) and these products were digested with 5U of HpaI (New England Biolabs) for 2h at 37 C. The fragments were purified using Qiaquick PCR columns (Qiagen), analyzed on an ABI 3130xL genetic analyzer (Applied Biosystems) with peak positions identified by using a set of X-rhodamine (ROX)-labeled MapMarker1000 molecular weight standards (BioVentures). The raw capillary electrophoresis data was processed using Attagraph software (Attagene).
# Peroxisome proliferator-activated receptor gamma (Homo sapiens), sequence (P37231 whole entry, looked up): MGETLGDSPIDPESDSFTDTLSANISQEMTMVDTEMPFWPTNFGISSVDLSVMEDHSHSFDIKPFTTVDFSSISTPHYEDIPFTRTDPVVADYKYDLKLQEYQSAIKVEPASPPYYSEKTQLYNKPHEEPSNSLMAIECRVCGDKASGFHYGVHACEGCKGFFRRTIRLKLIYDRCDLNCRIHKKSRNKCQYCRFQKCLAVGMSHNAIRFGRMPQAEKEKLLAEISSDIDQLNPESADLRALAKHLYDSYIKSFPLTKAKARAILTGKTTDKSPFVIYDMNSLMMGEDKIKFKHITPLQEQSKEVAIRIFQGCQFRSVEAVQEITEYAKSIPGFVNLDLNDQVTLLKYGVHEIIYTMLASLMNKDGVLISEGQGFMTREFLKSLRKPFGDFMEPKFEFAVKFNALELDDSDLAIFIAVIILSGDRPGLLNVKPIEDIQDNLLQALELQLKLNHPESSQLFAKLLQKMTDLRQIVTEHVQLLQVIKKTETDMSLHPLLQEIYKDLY
Structure (SMILES),outcome,AC50
CC(=O)C=C(C)C,inactive,
COP(=O)(OC)O/C(=C\Cl)c1cc(Cl)c(Cl)cc1Cl,,15 µM (active)
Oc1c(I)cc(I)cc1I,,12 µM (active) and 10.4 µM (active)
CC1(C)CCC(Cc2ccc(Cl)cc2)C1(O)Cn1cncn1 (stereo not drawn),inactive,
Clc1ccc(C2(Cn3cncn3)CC(Br)CO2)c(Cl)c1 (stereo not drawn),inactive,
C[C@]12CCC(=O)C[C@@H]1CC[C@@H]1[C@@H]2CC[C@]2(C)[C@@H](O)CC[C@@H]12,inactive,
O=S(=O)(c1ccc(Cl)cc1)c1ccc(Cl)cc1,,11.4 µM (active) and 6.91 µM (active)
C[C@]12CC[C@H](O)CC1=CC[C@@H]1[C@@H]2CC[C@]2(C)C(=O)CC[C@@H]12,inactive,
C[C@H]1CCCC(=O)CCC/C=C/c2cc(O)cc(O)c2C(=O)O1,inactive,
O=C1C2(Cl)C3(Cl)C4(Cl)C(Cl)(Cl)C5(Cl)C3(Cl)C1(Cl)C5(Cl)C24Cl (stereo not drawn),inactive,
CC12CC1(C)C(=O)N(c1cc(Cl)cc(Cl)c1)C2=O (stereo not drawn),inactive,
Oc1ccc(-c2ccccc2)cc1,,63.1 µM (active) and 100 µM (active)
CC(C)C1CCC(Cc2ccc(Cl)cc2)C1(O)Cn1cncn1 (stereo not drawn),,3.93 µM (active)
